About 5,800 (36%) of roughly 16,000 compounds were called active. Roughly 23% stayed inconclusive and do not appear here. The list shows a part of the results. Unmarked numbers belong to inactive results. Calls follow the shape of the dose curve; as a rule, active = well fitted curve in the direction sought with a large enough effect; inconclusive = small, poorly fitted or top-dose-only effect, or effect the other way; inactive = no such curve, though single readings can be large or run the other way.

Usually AC50 stands for the midpoint of the concentration-response curve, whichever way the signal moves.
% is scaled to controls: 0 for no effect and ±100 for the full control effect.

This test deals with Cytochrome P450 2C19 (Homo sapiens) (UniProt P33261). Description: Cytochrome panel assay with activity outcomes. Particulars: recombinant CYP, pro-luciferin dealkylation, luminescence, p450-cyp2c19; series mostly up to 57.1 µM.
Chain of Cytochrome P450 2C19 (Homo sapiens) (P33261 whole entry, looked up): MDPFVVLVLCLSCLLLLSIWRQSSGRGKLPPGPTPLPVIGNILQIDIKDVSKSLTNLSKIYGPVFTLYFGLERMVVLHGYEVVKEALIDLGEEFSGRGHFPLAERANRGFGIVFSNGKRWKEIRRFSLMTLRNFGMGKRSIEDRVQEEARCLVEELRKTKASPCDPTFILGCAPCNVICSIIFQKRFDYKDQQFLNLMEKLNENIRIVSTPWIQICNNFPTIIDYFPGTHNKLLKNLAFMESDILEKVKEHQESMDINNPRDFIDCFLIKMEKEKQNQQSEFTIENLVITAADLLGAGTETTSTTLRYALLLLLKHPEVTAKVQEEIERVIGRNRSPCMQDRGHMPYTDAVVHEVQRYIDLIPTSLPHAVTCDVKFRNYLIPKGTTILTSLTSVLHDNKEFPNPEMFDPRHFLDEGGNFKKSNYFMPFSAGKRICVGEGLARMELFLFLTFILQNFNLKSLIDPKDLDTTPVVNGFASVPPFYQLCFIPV
For `O=C1c2ccccc2C(=O)N1CC(=O)N1c2ccccc2CCc2ccccc21`, the AC50 was 1.41 µM (active).

With `ClC(=Nc1cccc2ccccc12)N(c1ccccc1)c1ccccc1`, the half-maximal activity concentration (AC50) is 2.51 µM (active).

On to `COc1ccc(C(=O)NC(=S)NC(C)C)cc1Br`, for which the AC50 is 2.24 µM (active).

Regarding `COc1cc(OC)c(C2C(C(=O)O)c3ccccc3C(=O)N2C)cc1OC` (centres undefined), the AC50 result was “inactive”.

Turning to `COc1cccc(/C=N/n2nnc3c(cnn3-c3ccccc3)c2=O)c1`, the AC50 result is “inactive”.

`c1ccc2c(c1)C(=Nc1ccc(N=C3c4ccccc4-c4ccccc43)cc1)c1ccccc1-2`: the activity, negative = inhibition is -36.8% [at 11.4 µM].

Regarding `CCOC(=O)C(C)Sc1nnc(CNC(=O)c2ccc(OC)cc2)n1C1CCCCC1` (centres undefined), the AC50 is 5.01 µM (active).

Take `CCC(=O)N[C@@H]1CCc2cccc(OC)c2C1`: the AC50 entry was “inactive”.

Consider `COC(=O)c1nn(-c2ccccc2)c(-c2ccccc2)c1C(=O)c1ccccc1`, for which the concentration at half-maximal activity (AC50) was 8.91 µM (active).

Regarding `COc1ccc(C(=O)NCCCN2CCOCC2)cc1OC`, the AC50 entry was “inactive”.

As for `N[C@@H](CSCc1ccccc1)C(=O)O`, the activity, negative = inhibition was -4.77% [at 11.4 µM].

For `COc1ccc(NC(=O)CCSc2cc(C)c3ccccc3n2)cc1`, the AC50 is 7.94 µM (active).

`CCOc1ccccc1/C=C(\C#N)C(N)=O`: the activity, negative = inhibition is -18.7% [at 11.4 µM].

In the case of `CSc1cc(C)nc(NC(C)=O)n1`, the AC50 was 7.94 µM (active).

`NC[C@](O)(CS(=O)(=O)O)c1ccc(Cl)cc1`: the AC50 result is “inactive”.

For the compound `CCCc1ccc(C2C3=C(CC(C)(C)CC3=O)NC3=C2C(=O)c2ccccc23)cc1` (centres undefined), the AC50 was 4.47 µM (active).

For the compound `O=C(CNCCO)N1CCc2ccccc21`, the AC50 entry is “inactive”.

As to `CN(Cc1ccco1)c1ncnc2ccc(-c3ccccc3C#N)cc12`, the AC50 is 1.26 µM (active).

As to `O=C(NC1CCN(Cc2ccccc2)CC1)c1ccc(I)cc1`, the AC50 is 15.8 µM (active).

Consider `Cc1ccc(N(Cc2ccc([N+](=O)[O-])cc2)C(=O)c2ccco2)cc1`, for which the half-maximal activity concentration (AC50) is 10 µM (active).

On to `C[C@@H]1C[C@H]2[C@H]3C[C@@H](F)C4=CC(=O)C=C[C@]4(C)[C@@]3(Cl)[C@@H](O)C[C@@]2(C)[C@@H]1C(=O)COC(=O)C(C)(C)C`, for which the AC50 result is “inactive”.

As to `Cc1cc(=Nc2ccc3c(c2)c(N)cc(C)[n+]3C)nc(N)n1C`, the activity, negative = inhibition was 35.5% [at 11.4 µM].

On to `CC(C)Oc1ccc(CNC(=O)CC(c2ccccc2)c2cc(Cl)ccc2O)cc1` (centres undefined), for which the AC50 was 1.78 µM (active).

For the compound `CC(=O)O[C@@H](C)C[N+](C)(C)C`, the AC50 result is “inactive”.

For the compound `Cc1ccc(CSc2nnc([C@@H]3CCCN3)o2)cc1`, the AC50 was 7.08 µM (active).

For `O=C1C(Cc2ccccc2)SC(=Nc2ccccc2)N1c1ccccc1` (centres undefined), the AC50 was 3.16 µM (active).

As to `Cc1nn(Cc2c(Cl)cccc2Cl)c(C)c1NC(=O)c1cnn2c(C(F)F)cc(-c3ccccc3)nc12`, the AC50 was 7.08 µM (active).

In the case of `Fc1ccc(CSc2ncnc3sc4c(c23)CCCC4)cc1`, the AC50 is 0.891 µM (active).

With `COc1ccccc1CN1CCCC2(CCN(C(=O)c3ccco3)CC2)C1`, the AC50 entry was “inactive”.

Take `Cc1ccccc1OCC(O)Cn1c2ccccc2c2ccccc21` (centres undefined): the AC50 is 0.631 µM (active).

In the case of `Nc1c2c(nc3ccccc13)CCCC2`, the AC50 result is “inactive”.

In the case of `Cc1ccc(S(=O)(=O)N[C@H](C(=O)Oc2ccc3c(C(F)(F)F)cc(=O)oc3c2)c2ccccc2)cc1`, the AC50 is 20 µM (active).

On to `COc1cccc(CNC(=O)C2CCN(S(=O)(=O)N3CCCCC3)CC2)c1`, for which the AC50 result is “inactive”.

As to `CCOC(=O)C1=C(c2ccccc2)N=c2s/c(=C\c3cccc(O)c3)c(=O)n2C1c1cccs1` (centres undefined), the AC50 is 10 µM (active).

For the compound `O=C(/C=C/Nc1ccccc1)c1ccc(Oc2ncccn2)cc1`, the AC50 is 15.8 µM (active).

On to `CCCC/C=C/C(NC(=O)c1ccc(-c2ccccc2)cc1)c1ccccc1` (centres undefined), for which the AC50 result was “inactive”.

`O=C(NC1CCCc2ccccc21)C1CCN(S(=O)(=O)N2CCCCCC2)CC1` (centres undefined): the AC50 was 17.8 µM (active).

As for `O=C(O)c1ccccc1Nc1cccc(OCc2ccc3ccccc3n2)c1`, the AC50 is 5.01 µM (active).

`Cc1noc(C)c1-c1ccc2ncnc(NC3CCNCC3)c2c1`: the AC50 was 15.8 µM (active).

On to `CC(C)C(=O)N[C@H]1CCCN1C(=O)/C=C\c1ccccc1`, for which the activity, negative = inhibition is -19.8% [at 11.4 µM].

`Cc1sc2ccccc2[n+]1CCC(C)S(=O)(=O)[O-]` (centres undefined): the AC50 entry is “inactive”.

As for `O=C(NC(=S)Nc1cccc(Cl)c1N1CCCCC1)c1cccs1`, the AC50 was 2.51 µM (active).

As for `N#Cc1cc(N)ccc1Sc1ccc(Cl)cc1`, the AC50 is 3.16 µM (active).

Turning to `CCCn1nc2cc(C(=O)NCCc3ccc(C)cc3)ccc2c1OCC`, the AC50 is 25.1 µM (active).

In the case of `CCOc1ccc2c(ccc(/C=C\c3cc(C)c4cccnc4c3O)[n+]2C)c1`, the activity, negative = inhibition was 27.7% [at 11.4 µM].

As to `N=C(C[C@@H](O)COc1ccccc1-c1ccccc1)N1CCCCC1`, the AC50 was 31.6 µM (active).

For `COc1cc(C(=O)N2CCN(C(=O)c3ccccc3)CC2)cc(OC)c1OC`, the AC50 entry is “inactive”.

As for `CCCCC1CC(/C(C)=N/NC(N)=O)OC1=O` (centres undefined), the AC50 result was “inactive”.

For the compound `Cc1ccc(-n2c(SCc3ccc([N+](=O)[O-])cc3)nc3ccccc3c2=O)cc1`, the AC50 result was “inactive”.

For `COc1ccc(C2=NOC(C(=O)N3CCCc4ccccc43)C2)cc1` (centres undefined), the AC50 was 15.8 µM (active).

Regarding `COCCCNC(=O)c1c(N)n(/N=C/c2ccccn2)c2nc3ccccc3nc12`, the AC50 was 10 µM (active).

As to `CO[C@@H]1COC(=O)[C@H](COCc2ccccc2)NC(=O)C/C=C\[C@@H](C)[C@H](OC)COC(=O)[C@@H](C)NC(=O)C/C=C\[C@H]1C`, the activity, negative = inhibition was 5.67% [at 11.4 µM].

Turning to `CC(C)C[C@H](NC(=O)[C@@H](O)[C@@H](N)Cc1ccccc1)C(=O)O`, the AC50 entry was “inactive”.

As for `COc1cccc(-c2cncnc2NCc2cccnc2)c1`, the AC50 is 0.316 µM (active).

Take `CCCS(=O)(=O)N1CCCC(C(=O)NCCCOC(C)C)C1` (centres undefined): the AC50 entry was “inactive”.

For `C/C(=C\c1ccco1)C1C(C#N)=C(N)Oc2n[nH]c(-c3ccccc3)c21` (centres undefined), the AC50 was 2.24 µM (active).

As to `O=C(c1cc(-c2cccs2)on1)N1CCN(c2ccc(F)cc2)CC1`, the AC50 was 1.41 µM (active).

Regarding `CCN(C(=O)CSc1nc2cc(C(=O)OC)ccc2c(=O)n1Cc1ccco1)c1cccc(C)c1`, the AC50 was 1.41 µM (active).

For `O=C(O)CC12C[C@H]3C[C@@H](CC(O)(C3)C1)C2`, the activity, negative = inhibition is 7.05% [at 11.4 µM].

Consider `Cc1nc2cnc(Oc3ccccc3)nc2n(CCc2ccccc2)c1=O`, for which the AC50 entry was “inactive”.

Consider `Cc1ccc(CNC(=O)C2CCC(=O)N2C2CCCCC2)cc1` (centres undefined), for which the AC50 is 3.16 µM (active).

Take `Cc1n[nH]c(=O)n1-c1cccc(C(F)(F)F)c1`: the AC50 entry is “inactive”.

In the case of `O=c1cc(-c2ccccc2)[nH]n1-c1ccc([N+](=O)[O-])cc1`, the AC50 is 8.91 µM (active).

With `Cc1ccc(Oc2ccccc2/C=C2\SC(=O)N(C)C2=O)cc1`, the AC50 is 6.31 µM (active).

For the compound `OC[C@@H]1O[C@H](O)[C@@H](Cl)[C@H](O)[C@@H]1O`, the AC50 entry is “inactive”.

Turning to `CCn1ccc(C(=O)NC2=C(C#N)CCC2)n1`, the AC50 entry was “inactive”.

`NS(=O)(=O)c1cc2c(cc1Cl)NC(CSCc1ccccc1)=NS2(=O)=O`: the activity, negative = inhibition was 3.64% [at 25.6 µM].

As to `CCS(=O)(=O)Nc1ccc(C2=NN(C(=O)c3ccco3)C(c3ccc(C)cc3)C2)cc1` (centres undefined), the AC50 was 11.2 µM (active).

For `O=S(=O)(Nc1ccc(Cc2ccncc2)cc1)c1ccc(Cl)c(Cl)c1`, the AC50 was 0.0251 µM (active).

In the case of `O=C(Nc1ccc(S(=O)(=O)N2CCCCC2)cc1)c1ccc(CN2CCc3ccccc3C2)cc1`, the AC50 is 7.94 µM (active).

With `COc1ccc(NCc2nnc(SCc3ccccc3)n2-c2ccc(OC)cc2)cc1`, the AC50 was 3.98 µM (active).

With `Cc1ccc(OCC(=O)Nc2ccccc2-c2ccccc2)cc1`, the AC50 is 3.55 µM (active).

For the compound `COc1ccc(-c2nc3cnc(OC)nc3n(CCc3ccccc3)c2=O)cc1`, the AC50 entry was “inactive”.

With `COC(=O)c1ccc(C(NC(=O)c2ccccc2)[C@]2(C)C[C@H]2C2CCCCC2)cc1` (some centres undefined), the AC50 was 2.51 µM (active).

Consider `CCSC[C@@H](N)C(=O)O`, for which the activity, negative = inhibition is 17.8% [at 11.4 µM].

`O=C(Nc1ccccc1)N1CCCC2(CCN(C(=O)c3cnccn3)CC2)C1`: the AC50 result was “inactive”.

For the compound `CON1C(=O)C(=O)N(OC)C(C)(C)C1C` (centres undefined), the AC50 entry is “inactive”.

`Nc1nc(Cl)nc2c1ncn2[C@@H]1O[C@@H](CO)[C@@H](O)[C@H]1O`: the AC50 entry is “inactive”.

Consider `Cc1ccc(C(C(=O)NCc2ccco2)N(C(=O)CNC(=O)c2cccs2)c2ccc(C)cc2C)cc1` (centres undefined), for which the AC50 was 1.12 µM (active).

For `COc1ccc(CN(C(=O)Cc2cccs2)C(C(=O)NC2CCCC2)c2ccncc2)cc1` (centres undefined), the AC50 is 1.78 µM (active).

Consider `COc1ccc(Br)cc1/C=C/C(=O)Nc1c(C)cccc1C`, for which the AC50 was 4.47 µM (active).

`COc1ccc(C)cc1NC(=O)CCC(=O)Nc1nnc(C(F)(F)F)s1`: the AC50 result is “inactive”.

Turning to `COc1ccc(N2CCN(C(=O)CSc3nnc4c5cc(C)ccc5n(C)c4n3)CC2)cc1`, the AC50 is 1 µM (active).

In the case of `CCn1c2ccccc2c2cc(NC(=O)CSc3nnc(-c4ccc(OC)c(OC)c4)n3N)ccc21`, the half-maximal activity concentration (AC50) was 7.94 µM (active).

As for `Cc1cc2nc3[nH]c4c(Cl)cc(Cl)cc4c3nc2cc1C`, the activity, negative = inhibition is 32.6% [at 11.4 µM].

Take `COc1ccc(-c2cc([C@H](O)[C@@H]3CCCCN3)c3ccccc3n2)cc1`: the AC50 is 3.98 µM (active).

Turning to `O=[N+]([O-])c1cc(Cc2cc([N+](=O)[O-])c3cccnc3c2O)c(O)c2ncccc12`, the AC50 was 2.51 µM (active).

With `Cc1cc(OC(=O)c2ccc(Cl)cc2)cc(=O)n1C`, the AC50 entry is “inactive”.

As for `COc1ccc(CNc2ncncc2-c2ccc(N(C)C)cc2)c(OC)c1`, the concentration at half-maximal activity (AC50) is 1.58 µM (active).

As for `O=c1n(CCCN2CCN(c3cccc(Cl)c3)CC2)nc2ccccn12`, the AC50 entry was “inactive”.

As for `Cc1cccc2c1OCC/C2=N\NC(=O)COc1ccccc1`, the AC50 is 3.16 µM (active).

Take `Cc1c(-c2ccc(F)cc2)nc(N)c(C#N)c1-c1cccs1`: the half-maximal activity concentration (AC50) is 4.47 µM (active).

For `O=C(Nc1cccc(F)c1)N1CC2(CCN(C(=O)c3cc(C(F)(F)F)cc(C(F)(F)F)c3)CC2)C1`, the AC50 entry was “inactive”.

In the case of `CCOc1ccc(NC2=NCC(=O)N2Cc2cccs2)cc1`, the half-maximal activity concentration (AC50) is 11.2 µM (active).

Values taken from PubChem BioAssay AID1851 (National Center for Advancing Translational Sciences (NCATS), 2009).
